PMC12136788
Substitutions are numbered along the chain they refer to. In all, about 5,800 sequences were measured (“enrichment r”: median about 0.54, highest 2% from about 16 on). The list comes from a sample in which the highest values are over-represented; it also holds similar and randomly drawn sequences.

B1: chr8:7990417:7990620:-|CDS|ENSG00000205989|control|control|control (ssRNA)
RNA: GGGAGUUCUACAGUCCGACGAUCGAUGUCUGCAACAUAGUAGAAGAUCAAAUUGGUGCCUGCCGAAGAAGGAUGAAGUGCUGUAGAGCAUGGUGGAUUUUAAUGCCAAUUCCAACACCACUUAUCAUGUCAGAUUAUCAAGAACAACAGAGGAUUGAGCAUCA
B2: chr20:37241422:37241523:+|3pUTR|ENSG00000118705|msi1_unk|FALSE|overlapping (ssRNA)
RNA: GGGAGUUCUACAGUCCGACGAUCGUAUGAGAAGAAAAAUGGAAAAAAAAAACUUUAUUUAAAAAAGAAAAAAGUCCAGAUUGUAGUUAUACUUUUGCUUGUUUUUCAGUUUCCCCAACACACAGCAGAUACCUGGUGAGCUCACAACAGAGGAUUGAGCAUCA
B3: chr8:80500255:80500365:+|CDS|ENSG00000205189|unk|total|mutant (ssRNA)
RNA: GGGAGUUCUACAGUCCGACGAUCGAAAAACCAAACUACAAAAAGAUUUAUUUAUAAUAUUCCACCUAAUAAUGAAACGAAUUCCGAAGAUUGCUCAGUAAUGCAGCCACCUGUUGCCUAUCCAGAAGAAAAUACACUACUCAUCAACAGAGGAUUGAGCAUCA
B4: chr2:30158716:30158817:+|CDS|ENSG00000119801|msi1|total|mutant (ssRNA)
RNA: GGGAGUUCUACAGUCCGACGAUCGUUUGCCACUGAAGACAGCCAGCGAUAUAAGGAAGGCCGCGUGAUCCUGGAACGUGCUCCCGUUCGAGAGAGUGAGGGCUUUGAGGAGCAUGUACCAUCUGAUAACUCUUGAAGAUACAGCAACAGAGGAUUGAGCAUCA
B5: chr5:115137525:115137627:-|CDS|ENSG00000152503|unk|FALSE|unique (ssRNA)
RNA: GGGAGUUCUACAGUCCGACGAUCUUUAGCAGAAGAGGCUAUUCUUUGUUUUAUCUUAGUGUAAUGGAGAUACUGUUUUUUCUUAGUGUAAUGGAGAGAGGGCUAAAGAAGAAGCAAUUACACAUUUUGAAAAGCUCUUUGAAGCAACAGAGGAUUGAGCAUCA
B6: ENSG00000115904:stop:overlap|stop_codon|ENSG00000115904|stop_codon|NA|stop_codon (ssRNA)
RNA: GGGAGUUCUACAGUCCGACGAUCUUUUGCAACGAAUGGAAGAAUUUAUUGGAACAGUAAGAGAGCUGUACAGCCAUCAGAAUUAGUUGGAAGUGUGUGGACAAAAGAAGACAAAGAAAUUAACUCUCCUAAUCUUCUGAAAAUCAACAGAGGAUUGAGCAUCA
B7: chr12:122341087:122341188:-|CDS|ENSG00000130779|unk|FALSE|bound_elsewhere (ssRNA)
RNA: GGGAGUUCUACAGUCCGACGAUCAGAAUUUGCUGAACUAAAAACACAAAUAGAGAAAAUGAGACUAGAUUACCAACACGAAAUAGAAAAUUUGCAGAAUCAACAAGACUCUGAACGGGCUGCCCAUGCUAAAGAGAUGGAAGCCAACAGAGGAUUGAGCAUCA
B8: chr5:52955293:52955406:+|3pUTR|ENSG00000213949|unk|FALSE|unique (ssRNA)
RNA: GGGAGUUCUACAGUCCGACGAUCUACCAACCAGUGUGAGCUGACUUCAGCACACCACUGAGACAGAUUACACGAUAGACAGAUAGAUAGAUAGAUAGAUAGAUAGAUAGAUAGAUAGAUAGAUAGAUAUUGAUAGAGAACAUGCAACAGAGGAUUGAGCAUCA
B9: ENSG00000136451:be:win_1001|CDS|ENSG00000136451|bound_else_gene|NA|bound_elsewhere_windowed (ssRNA)
RNA: GGGAGUUCUACAGUCCGACGAUCACCAAAAGCAGCAGCAGCAGCAGCAGCAGCAGCAGCAGCAGCAGCAACAACAACAACAACAACAUGUGACAAGCUGGCCAGGGAAGCAAGUAGAAACACUGAGACUGUGGGAAGAAGCUGCAACAGAGGAUUGAGCAUCA
B10: chr15:56434137:56434395:-|CDS|ENSG00000138587|control|control|control (ssRNA)
RNA: GGGAGUUCUACAGUCCGACGAUCAGAGGAAGAGGAGAACUUUAGAAAAACUAUGCUAGCUAAAUUUGCUGAGGAUGAUCGAAUAGAAUUAAUGAAUGCUCAGAAACAAAGAAUGAAGCAGCUGGAACACAGGAGGGCUGUGGACAACAGAGGAUUGAGCAUCA
B11: chr12:122341087:122341188:-|CDS|ENSG00000130779|unk|total|mutant (ssRNA)
RNA: B7 RNA with U50C, A51C, U65C, A66C, U83C, A84C
B12: chr5:52955293:52955406:+|3pUTR|ENSG00000213949|unk|total|mutant (ssRNA)
RNA: GGGAGUUCUACAGUCCGACGAUCUACCAACCAGUGUGAGCUGACUUCAGCACACCACUGAGACAGAUUACACGACCGACAGACCGACCGACCGACCGACCGACCGACCGACCGACCGACCGACCGAUAUUGACCGAGAACAUGCAACAGAGGAUUGAGCAUCA
B13: chr5:136977529:136977630:-|3pUTR|ENSG00000152377|msi1|FALSE|unique (ssRNA)
RNA: GGGAGUUCUACAGUCCGACGAUCACAAGCCAUCUCUUUCAUUUCUGCUUGAAGCCCCUUGGCUGCAGCAAUCCUGUCUGCCAUAGGUUUCUUCCUUCCUUACCUACUCAAGGGCUUUUUCUAAGGCAUGCACACAUAUCUCCUCAACAGAGGAUUGAGCAUCA
B14: chr12:100625254:100625355:+|3pUTR|ENSG00000139354|unk|total|mutant (ssRNA)
RNA: GGGAGUUCUACAGUCCGACGAUCAUAUGUAUUAAAUAUGGAGUUCAUAUACCUGCUAAUAUCAACGGUGGUGCUCUUACUAUCCGUUAAUUGCAUUUUGGUUAAAAAAAAAAAAGCAACAGUUUGGCACUUGUCCUACAAAAGCAACAGAGGAUUGAGCAUCA
B15: chr3:48857559:48857660:-|3pUTR|ENSG00000178537|unk|total|mutant (ssRNA)
RNA: GGGAGUUCUACAGUCCGACGAUCGGCUGAAGGCUGCUCAAGUUCACUUCUGGAUGCUGGAAGCUGUCGUUGAGGAGAAGGAGCCGUAAGCAGAACUAAGCAGUCUUGGAGGGCAAGGGGAGGGGAAUGGUGAGAUCCGAGCCCCAACAGAGGAUUGAGCAUCA
B16: chr2:20282997:20283108:-|CDS|ENSG00000055917|unk|total|mutant (ssRNA)
RNA: GGGAGUUCUACAGUCCGACGAUCACUAAUCUGCAAUCUAAUUCAUUUUAUGGAAGCAGUUCUUUGACUAACCGCUCCCAGAGCCGUUCUUUAUUUUCUCAUGGACCUGGUCAACCUGGAAGUACAUCUCUUGGCUUUGGAAGUCAACAGAGGAUUGAGCAUCA
B17: chr17:10306458:10306629:-|CDS|ENSG00000006788|control|control|control (ssRNA)
RNA: GGGAGUUCUACAGUCCGACGAUCCCACCUGGAGCGGAUGAAGAAGAACCUGGAGCAGACGGUGAAGGACCUGCAGCACCGUCUAGAUGAGGCUGAACAACUGGCGCUGAAGGGCGGGAAGAAGCAGAUCCAGAAACUGGAGAACAACAGAGGAUUGAGCAUCA
B18: chr3:45823315:45826332:-|three_prime_utr|ENSG00000163818|control|control|control (ssRNA)
RNA: GGGAGUUCUACAGUCCGACGAUCUCAGGCAUGUAUUUUGAAAAGCAUUUUGUCAUAUCCCCUCUCCUUAUUUUUCUAAUAUUUAGACUUUGAAUAUUUAGAACUAGAGUUCCUAUUUUCAGCUAGUUGAAAACAGAGAAAACCCAACAGAGGAUUGAGCAUCA
B19: ENSG00000136451:be:win_3751|3pUTR|ENSG00000136451|bound_else_gene|NA|bound_elsewhere_windowed (ssRNA)
RNA: GGGAGUUCUACAGUCCGACGAUCCUCCACAGUGGUCCAAGGAGCAGUCCUCAGUGGGGGCAGGUGUGGGCCCUACCCCUAAGCUAGAAUGUGGUUGUCAGAACCCUGAAAGUAUUAGUUCUAAAAAAAAAAAGAUAUAUACUACAACAGAGGAUUGAGCAUCA
B20: chr17:57972098:57972209:-|3pUTR|ENSG00000136451|unk|total|mutant (ssRNA)
RNA: GGGAGUUCUACAGUCCGACGAUCCCCGAAUGUGGUUGUCAGAACCCUGAAAGUAUCCGUUCUAAAAAAAAAAAGAUAUAUACCCGAAGUAAUUGUUUUAUCAAUUCAUUGUAUAAUAAACAGGAGUGAGACUUCAUUGUAUGACAACAGAGGAUUGAGCAUCA
B21: ENSG00000136451:be:win_3801|3pUTR|ENSG00000136451|bound_else_gene|NA|bound_elsewhere_windowed (ssRNA)
RNA: GGGAGUUCUACAGUCCGACGAUCACCCCUAAGCUAGAAUGUGGUUGUCAGAACCCUGAAAGUAUUAGUUCUAAAAAAAAAAAGAUAUAUACUAGAAGUAAUUGUUUUAUCAAUUCAUUGUAUAAUAAACAGGAGUGAGACUUCCAACAGAGGAUUGAGCAUCA
B22: chr1:67413009:67413110:-|3pUTR|ENSG00000142864|unk|FALSE|unique (ssRNA)
RNA: GGGAGUUCUACAGUCCGACGAUCCUGAAUUUUAUCUGUUUUAAAAAUGAACUUCUCCCGCUACACAGAAGUAACAAAUAUGGUAGUCAGUUUUGUAUUUAGAAAUGUAUUGGUAGCAGGGAUGUUUUCAUAAUUUUCAGAGAUCAACAGAGGAUUGAGCAUCA
B23: chr7:152122106:152122213:+|3pUTR|ENSG00000178234|unk|total|mutant (ssRNA)
RNA: GGGAGUUCUACAGUCCGACGAUCAGUGGUUUUUAUCUGAUCAGGAACUUGUCAUGAUUUCCUUUCUCCGACUUCACCGGAGACCGUGCUUUAAAAAAAAAAAAAACUUCUAUUAUUUGUUCCGUAUGUUGUAAGCCGAUCAUUCAACAGAGGAUUGAGCAUCA
B24: chr1:67413009:67413110:-|3pUTR|ENSG00000142864|unk|total|mutant (ssRNA)
RNA: B22 RNA with U83C, A84C, U99C, A100C, U113C, A114C
B25: chr17:57972098:57972209:-|3pUTR|ENSG00000136451|unk|FALSE|bound_elsewhere (ssRNA)
RNA: B20 RNA with C25U, C26A, C56U, C57A, C83U, C84A
B26: chr7:152122106:152122213:+|3pUTR|ENSG00000178234|unk|FALSE|unique (ssRNA)
RNA: B23 RNA with C67U, C68A, C76U, C77A, C83U, C84A, C121U, C122A, C135U, C136A
B27: chr18:2804133:2804242:+|3pUTR|ENSG00000101596|unk|FALSE|unique (ssRNA)
RNA: GGGAGUUCUACAGUCCGACGAUCGGUUAAAGAGAAAUGACUUUUUAGGAACUAGACUUGAACGUAUAAUUAAUAUGUGGAACUAGUUUGCUUUUAUAAUUCAUUGUAUCAAGAAGGAGUCAUGUUUUAAAUCCAAGGCAUUGACAACAGAGGAUUGAGCAUCA
B28: ENSG00000186472:stop:overlap|stop_codon|ENSG00000186472|stop_codon|NA|stop_codon (ssRNA)
RNA: GGGAGUUCUACAGUCCGACGAUCUUUCUUGUAAAUGGAAAUUUUAUCAUGUGUAUAGAUUCUGUAGCAUGCUUUUCUUUAUUUAGUUUUACUUUAUUCCUUUAUUGUUCUGUUUCUUGAUUGUUUGCUUGAUUUGUUUGGUGUCAACAGAGGAUUGAGCAUCA
B29: chr8:72021249:72022905:-|three_prime_utr|ENSG00000104321|control|control|control (ssRNA)
RNA: GGGAGUUCUACAGUCCGACGAUCGCAGAUAUGUUCAAAUUGGACUGGACUUUGAUGAGAUAUAAUCUCAUUAUUUGAAUGGGUAGAAAAUGAAUUUGCUAGAACACACAUUUUUAAUGAAAAGAAGUAAUAAAUGUAACUAUUCAACAGAGGAUUGAGCAUCA

molecular target: MSI1 full-length (mouse, UniProt Q61474 1-362); experiment: nsRBNS (natural sequence RNA bind-n-seq); RBNS binding buffer (assumed for nsRBNS): 25 mM Tris pH 7.5, 150 mM KCl, 3 mM MgCl2, 0.01% Triton X-100, 500 ug/ml BSA, 20 U/ml SUPERase-In, 4 C; UNK is unkempt and MSI1 is Musashi-1; names of the RNAs are library labels; protein concentration not given here; high values mean tight binding
Sequence (Q61474 whole entry): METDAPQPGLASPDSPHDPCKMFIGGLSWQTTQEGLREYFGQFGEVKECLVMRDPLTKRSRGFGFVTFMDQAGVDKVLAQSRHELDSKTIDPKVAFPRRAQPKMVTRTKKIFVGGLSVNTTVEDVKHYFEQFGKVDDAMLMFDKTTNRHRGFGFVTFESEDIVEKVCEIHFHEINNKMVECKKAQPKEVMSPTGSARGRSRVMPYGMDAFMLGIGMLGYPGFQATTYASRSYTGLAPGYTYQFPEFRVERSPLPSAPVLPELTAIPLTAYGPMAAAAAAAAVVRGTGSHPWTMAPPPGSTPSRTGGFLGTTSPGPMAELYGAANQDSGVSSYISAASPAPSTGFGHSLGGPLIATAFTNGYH

Binder	binding signal
B1	0.446 enrichment R
B2	1.41 enrichment R
B3	3.62 enrichment R
B4	0.472 enrichment R
B5	2.18 enrichment R
B6	1.25 enrichment R
B7	16.5 enrichment R
B8	67 enrichment R
B9	0.597 enrichment R
B10	3.42 enrichment R
B11	0.402 enrichment R
B12	0.369 enrichment R
B13	0.506 enrichment R
B14	0.371 enrichment R
B15	0.595 enrichment R
B16	0.305 enrichment R
B17	0.485 enrichment R
B18	5.79 enrichment R
B19	1.89 enrichment R
B20	0.711 enrichment R
B21	16.4 enrichment R
B22	41.4 enrichment R
B23	1.74 enrichment R
B24	0.413 enrichment R
B25	29.3 enrichment R
B26	20.2 enrichment R
B27	1.24 enrichment R
B28	0.35 enrichment R
B29	2.75 enrichment R
